The values that follow come from PubChem BioAssay (NCI).

The panel holds about 79,000 compounds, 15% with a hit somewhere; the sample as a whole holds those more often. A number with no mark means an inactive call. The source made the active and inactive calls. No stated cut-off is given here; in the data, active means growth inhibition above about 70%; inactive means the rest.

Experiment [1] in a line: NCI Yeast Anticancer Drug Screen. Data for the rad50 strain (AID 155).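 Further: 0% = growth of vehicle-only cultures of the same strain.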 The settings on record: S. cerevisiae rad50 strain growth inhibition, stronger effect = higher value. A digest of the protocol:
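A DNA repair-deficient yeast mutant serves as the test organism; compound-induced growth inhibition is calculated against vehicle-treated cells.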

Experiment [2] can be described thus: NCI Yeast Anticancer Drug Screen. Data for the mec2-1 strain (AID 157). The settings on record: S. cerevisiae mec2-1 strain, stronger effect = higher value. The procedure, abridged: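 Vehicle-treated cultures served as reference for growth inhibition of compound-exposed mec2-1 yeast.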
Experiment [3] in a line: NCI Yeast Anticancer Drug Screen. Data for the sgs1 mgt1 strain (AID 161).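 Further: 0% = growth of cultures given vehicle only.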 The settings on record: S. cerevisiae sgs1 mgt1 strain, stronger effect = higher value. A digest of the protocol: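 Read-out: growth inhibition vs vehicle controls. Cells: mutant yeast strain deficient in DNA damage repair.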
The nature of experiment [4]: NCI Yeast Anticancer Drug Screen. Data for the cln2 rad14 strain (AID 165).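 Further: 0% = growth equal to vehicle treated cultures.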 The settings on record: S. cerevisiae cln2 rad14 strain, stronger effect = higher value. The procedure, abridged: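 Each compound was tested on cln2 rad14 yeast. Inhibition of growth was calculated against vehicle-exposed controls.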
A short description of experiment [5]: NCI Yeast Anticancer Drug Screen. Data for the bub3 strain (AID 167). The settings on record: S. cerevisiae bub3 mutant strain, stronger effect = higher value. The procedure, abridged: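 Inhibition values come from growth of compound-treated mutant yeast normalised to vehicle-treated controls.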
Experiment [6] is described as follows: NCI Yeast Anticancer Drug Screen. Data for the mlh1 rad18 strain (AID 175). The settings on record: S. cerevisiae mlh1 rad18 strain growth inhibition, stronger effect = higher value. The procedure, abridged:
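Vehicle-treated cultures served as the reference for growth inhibition in a yeast strain carrying DNA damage repair alterations exposed to each compound.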

Where [7] appears, read: at 5.0 µM (retest, dose inferred, filed as 0.5).
Setting [8] is: at 50.0 µM (retest, dose inferred, filed as 5.0).

As for `[O-][N+]1=C2CCC/C(=N/O)C2(O)C2CCCCC21N1CCOCC1` (stereo not given), the growth inhibition in experiment [1] (setting [7]) was 26%; in experiment [1] (setting [8]), 20%; in experiment [1] (at 50.0 µM), -8.05%; in experiment [2] (setting [7]) it was 29%; in experiment [2] (setting [8]), 19%; in experiment [2] (at 50.0 µM) it was -39.8%. In addition, the growth inhibition is 24% in experiment [3] (setting [7]); 21% in experiment [3] (setting [8]); -2.1% in experiment [3] (at 50.0 µM); 23% in experiment [4] (setting [7]); 26% in experiment [4] (setting [8]); 25.5% in experiment [4] (at 50.0 µM). Moreover, the growth inhibition is 22% in experiment [5] (setting [7]); 14% in experiment [5] (setting [8]); -7.1% in experiment [5] (at 50.0 µM); 28% in experiment [6] (setting [7]); 26% in experiment [6] (setting [8]); -3.2% in experiment [6] (at 50.0 µM).
In the case of `CC1(C)OC2COC3(CNO)OC(C)(C)OC3C2O1` (stereo not given), the growth inhibition in experiment [1] (setting [7]) was 0%; in experiment [1] (setting [8]), -4%; in experiment [1] (at 50.0 µM) it was 22.5%; in experiment [2] (setting [7]) it was -1%; in experiment [2] (setting [8]) it was 1%; in experiment [2] (at 50.0 µM), 32.6%. The growth inhibition in experiment [3] (setting [7]) was -7%; in experiment [3] (setting [8]), -2%; in experiment [3] (at 50.0 µM), 83.1% (active); in experiment [4] (setting [7]), -5%; in experiment [4] (setting [8]), 8%; in experiment [4] (at 50.0 µM), 25.1%. In addition, the growth inhibition in experiment [5] (setting [7]) was 3%; in experiment [5] (setting [8]), 5%; in experiment [5] (at 50.0 µM) it was 63.9%; in experiment [6] (setting [7]) it was -10%; in experiment [6] (setting [8]), -2%; in experiment [6] (at 50.0 µM) it was 69.7%.
In the case of `O=C(Nc1ccc(Cl)cc1Cl)C1C(=O)OC2(CCCCC2)OC1=O`, the growth inhibition in experiment [1] (setting [7]) was 24%; in experiment [1] (setting [8]), 96% (active); in experiment [1] (at 50.0 µM) it was 84.5% (active); in experiment [2] (setting [7]), 38%; in experiment [2] (setting [8]), 98% (active); in experiment [2] (at 50.0 µM), 89.8% (active). Besides, the growth inhibition in experiment [3] (setting [7]) was 30%; in experiment [3] (setting [8]), 97% (active); in experiment [3] (at 50.0 µM) it was 55.6%; in experiment [4] (setting [7]) it was 37%; in experiment [4] (setting [8]), 98% (active); in experiment [4] (at 50.0 µM), 62.8%. Further, the growth inhibition in experiment [5] (setting [7]) was 45%; in experiment [5] (setting [8]), 98% (active); in experiment [5] (at 50.0 µM), 62.3%; in experiment [6] (setting [7]) it was 37%; in experiment [6] (setting [8]), 97% (active); in experiment [6] (at 50.0 µM), 87.2% (active).
Take `O=C(O)c1ccc2c(Br)ccc3c2c1CC3`: the growth inhibition in experiment [1] (setting [7]) is 13%; in experiment [1] (setting [8]) it was 8%; in experiment [1] (at 50.0 µM) it was 77.3% (active); in experiment [2] (setting [7]), -13%; in experiment [2] (setting [8]), 25%; in experiment [2] (at 50.0 µM), 56.1%. Further, the growth inhibition is -6% in experiment [3] (setting [7]); 16% in experiment [3] (setting [8]); 73.5% (active) in experiment [3] (at 50.0 µM); -8% in experiment [4] (setting [7]); -1% in experiment [4] (setting [8]); 18.1% in experiment [4] (at 50.0 µM). Also, the growth inhibition in experiment [5] (setting [7]) was -2%; in experiment [5] (setting [8]), 20%; in experiment [5] (at 50.0 µM), 8.05%; in experiment [6] (setting [7]), 34%; in experiment [6] (setting [8]), 35%; in experiment [6] (at 50.0 µM), 68.6%.
Regarding `O=Cc1c(I)cc(I)c(O)c1I`, the growth inhibition in experiment [1] (setting [7]) was 45%; in experiment [1] (setting [8]) it was 88% (active); in experiment [1] (at 50.0 µM), 98.6% (active); in experiment [2] (setting [7]) it was 46%; in experiment [2] (setting [8]), 99% (active); in experiment [2] (at 50.0 µM), 98.7% (active). For the same compound, the growth inhibition was 79% (active) in experiment [3] (setting [7]); 100% (active) in experiment [3] (setting [8]); 97.9% (active) in experiment [3] (at 50.0 µM); 42% in experiment [4] (setting [7]); 97% (active) in experiment [4] (setting [8]); 95.1% (active) in experiment [4] (at 50.0 µM). Further, the growth inhibition is 44% in experiment [5] (setting [7]); 67% in experiment [5] (setting [8]); 96.8% (active) in experiment [5] (at 50.0 µM); 56% in experiment [6] (setting [7]); 97% (active) in experiment [6] (setting [8]); 97.3% (active) in experiment [6] (at 50.0 µM).
Take `OC(c1cc(-c2ccccc2)nc2c(Cl)cc(Cl)cc12)C1CCCCN1` (stereo not given): the growth inhibition in experiment [1] (setting [7]) is 14%; in experiment [1] (setting [8]), 97% (active); in experiment [1] (at 50.0 µM), 99.5% (active); in experiment [2] (setting [7]), 18%; in experiment [2] (setting [8]) it was 92% (active); in experiment [2] (at 50.0 µM) it was 99.6% (active). Also, the growth inhibition in experiment [3] (setting [7]) is 18%; in experiment [3] (setting [8]), 98% (active); in experiment [3] (at 50.0 µM), 99.1% (active); in experiment [4] (setting [7]), 3%; in experiment [4] (setting [8]) it was 98% (active); in experiment [4] (at 50.0 µM) it was 98.3% (active). Besides, the growth inhibition in experiment [5] (setting [7]) was 2%; in experiment [5] (setting [8]) it was 99% (active); in experiment [5] (at 50.0 µM) it was 97.5% (active); in experiment [6] (setting [7]), 11%; in experiment [6] (setting [8]) it was 96% (active); in experiment [6] (at 50.0 µM) it was 98.8% (active).
`Cc1nc(-c2ccc(N=Cc3ccc(N(CCOS(C)(=O)=O)CCOS(C)(=O)=O)cc3)cc2)cs1`: the growth inhibition in experiment [1] (setting [7]) was 1%; in experiment [1] (setting [8]), 46%; in experiment [1] (at 50.0 µM) it was 46.5%; in experiment [2] (setting [7]), -24%; in experiment [2] (setting [8]), 9%; in experiment [2] (at 50.0 µM) it was 7.75%. Moreover, the growth inhibition in experiment [3] (setting [7]) is -2%; in experiment [3] (setting [8]), 17%; in experiment [3] (at 50.0 µM) it was 21.1%; in experiment [4] (setting [7]), -2%; in experiment [4] (setting [8]) it was 33%; in experiment [4] (at 50.0 µM), -45.7%. Besides, the growth inhibition in experiment [5] (setting [7]) is -3%; in experiment [5] (setting [8]) it was -10%; in experiment [5] (at 50.0 µM), -2.55%; in experiment [6] (setting [7]), 12%; in experiment [6] (setting [8]), 54%; in experiment [6] (at 50.0 µM), 71.8% (active).
Regarding `O=C(N/C(=C/c1ccc(Cl)cc1Cl)c1nc2ccccc2s1)c1ccccc1`, the growth inhibition in experiment [1] (setting [7]) was 27%; in experiment [1] (setting [8]), 98% (active); in experiment [1] (at 50.0 µM) it was 98.6% (active); in experiment [2] (setting [7]), 13%; in experiment [2] (setting [8]), 98% (active); in experiment [2] (at 50.0 µM) it was 97.7% (active). Further, the growth inhibition in experiment [3] (setting [7]) is 56%; in experiment [3] (setting [8]), 99% (active); in experiment [3] (at 50.0 µM), 98.9% (active); in experiment [4] (setting [7]), 14%; in experiment [4] (setting [8]), 98% (active); in experiment [4] (at 50.0 µM), 98.1% (active). In addition, the growth inhibition in experiment [5] (setting [7]) was 31%; in experiment [5] (setting [8]), 98% (active); in experiment [5] (at 50.0 µM) it was 98% (active); in experiment [6] (setting [7]), 26%; in experiment [6] (setting [8]) it was 98% (active); in experiment [6] (at 50.0 µM), 98.2% (active).
Turning to `c1ccc([P+](c2ccccc2)(c2ccccc2)C2c3ccccc3-c3ccccc32)cc1`, the growth inhibition in experiment [1] (setting [7]) was 68%; in experiment [1] (setting [8]) it was 98% (active); in experiment [1] (at 50.0 µM), 91.2% (active); in experiment [2] (setting [7]), 55%; in experiment [2] (setting [8]) it was 98% (active); in experiment [2] (at 50.0 µM) it was 92.8% (active). Moreover, the growth inhibition in experiment [3] (setting [7]) is 86% (active); in experiment [3] (setting [8]), 99% (active); in experiment [3] (at 50.0 µM), 89.5% (active); in experiment [4] (setting [7]), 31%; in experiment [4] (setting [8]) it was 97% (active); in experiment [4] (at 50.0 µM) it was 88.5% (active). The growth inhibition in experiment [5] (setting [7]) was 57%; in experiment [5] (setting [8]), 99% (active); in experiment [5] (at 50.0 µM), 86.5% (active); in experiment [6] (setting [7]), 69%; in experiment [6] (setting [8]), 98% (active); in experiment [6] (at 50.0 µM), 86.2% (active).
For the compound `O=[N+]([O-])C(=C(Nc1ccccc1)Nc1ccccc1)/C(Cl)=C(\Cl)Br`, the growth inhibition is -7% in experiment [1] (setting [7]); 99% (active) in experiment [1] (setting [8]); 98.7% (active) in experiment [1] (at 50.0 µM); 11% in experiment [2] (setting [7]); 99% (active) in experiment [2] (setting [8]); 99.5% (active) in experiment [2] (at 50.0 µM). Moreover, the growth inhibition was 6% in experiment [3] (setting [7]); 99% (active) in experiment [3] (setting [8]); 99.3% (active) in experiment [3] (at 50.0 µM); 22% in experiment [4] (setting [7]); 99% (active) in experiment [4] (setting [8]); 99.3% (active) in experiment [4] (at 50.0 µM). The growth inhibition in experiment [5] (setting [7]) was -11%; in experiment [5] (setting [8]), 99% (active); in experiment [5] (at 50.0 µM), 99.2% (active); in experiment [6] (setting [7]), 32%; in experiment [6] (setting [8]), 99% (active); in experiment [6] (at 50.0 µM), 99.2% (active).
